# Test results as given in PubChem BioAssay.
# Active and inactive are the calls of the source.
# Legend:
# [1] = optical density shifts of acrAB sulA E. coli – strain DRC41, OD650, 48 h, E. coli filamentation inducer project, primary screen (AID 1152); details: higher = more signal, called active from +8 up or from −8 down;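 further: E. coli MC1000 strain DRC41 lacking acrAB efflux pump and sulA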
# [2] = probe aLefty1 binding on compound microarray – biochemical, small-molecule microarray, 635/667 nm fluorescence, primary screen (AID 1153); details: higher = more signal;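 further: score merges spot fluorescence with signal-to-noise ratio from the scanned slide images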
# [3] = plasmodial surface anion channel blockers, osmotic lysis – cell-based, P. falciparum Indochina, OD700, 1 h, primary screen (AID 1154); details: P. falciparum Indochina infected RBC osmotic lysis, higher = more signal, called active from +8 up or from −8 down
# [4] = plasmodial surface anion channel blockers, osmotic lysis – cell-based, P. falciparum Indochina, OD700, 2 h, primary screen (AID 1155);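 further: lysis reports solute entry through the parasite surface anion channel PSAC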; details: P. falciparum Indochina infected erythrocytes, higher = more signal, called active from +8 up or from −8 down
# [5] = changes in parasitized red cell lysis, either direction – P. falciparum Indochina, OD700, 3 h, PSAC antagonist project, primary screen (AID 1156); details: P. falciparum-infected erythrocytes, osmotic lysis, higher = more signal, called active from +8 up or from −8 down
# [6] = plasmodial surface anion channel blockers, osmotic lysis – cell-based, P. falciparum Indochina, OD700, 18 h, primary screen (AID 1157); details: P. falciparum Indochina infected erythrocytes, osmotic lysis OD700, 18 h; higher = more signal, called active from +8 up or from −8 down
# [7] = S6 kinase pathway phospho-S6 level changes – cell-based, A549, cytoblot, luminescence, serum-stimulated, primary screen (AID 1158); details: 5 h, higher = more signal;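 further: serum-stimulated A549 lung adenocarcinoma cells; signal is phosphorylated S6 detected by cytoblot immunostaining with HRP secondary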
# [8] = biological target: NADPH oxidase 2 (Homo sapiens) (UniProt P04839); assay: compounds shifting NOX2 Amplex Red fluorescence – cell-based, HEK293-NOX2, PMA-stimulated, NOX inhibitor project, primary screen (AID 1159); details: 45 min, higher = more signal, called active from +8 up or from −8 down; further: test concentration not given here
# NADPH oxidase 2 (Homo sapiens), sequence (P04839 whole entry, looked up): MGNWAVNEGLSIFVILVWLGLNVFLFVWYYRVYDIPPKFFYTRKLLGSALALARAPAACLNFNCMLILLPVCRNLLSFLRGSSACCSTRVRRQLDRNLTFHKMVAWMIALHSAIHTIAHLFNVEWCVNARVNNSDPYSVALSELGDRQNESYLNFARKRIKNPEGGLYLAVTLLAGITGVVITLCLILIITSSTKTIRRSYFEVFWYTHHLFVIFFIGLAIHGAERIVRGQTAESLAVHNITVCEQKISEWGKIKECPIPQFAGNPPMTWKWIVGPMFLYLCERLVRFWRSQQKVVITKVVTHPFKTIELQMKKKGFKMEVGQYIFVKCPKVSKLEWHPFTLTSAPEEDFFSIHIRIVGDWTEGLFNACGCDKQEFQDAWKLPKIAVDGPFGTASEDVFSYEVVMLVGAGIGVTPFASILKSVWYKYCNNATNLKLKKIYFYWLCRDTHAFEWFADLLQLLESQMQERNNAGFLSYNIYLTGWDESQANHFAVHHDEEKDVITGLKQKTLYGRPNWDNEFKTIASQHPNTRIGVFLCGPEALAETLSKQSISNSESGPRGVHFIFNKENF
# [9] = biological target: NADPH oxidase 4 (Homo sapiens) (UniProt Q9NPH5); assay: compounds shifting NOX4 Amplex Red fluorescence – cell-based, HEK293-NOX4, tetracycline-induced, NOX inhibitor project, primary screen (AID 1160); details: HEK293-NOX4, Amplex Red H2O2 fluorescence, 45 min; higher = more signal, called active from +8 up or from −8 down
# NADPH oxidase 4 (Homo sapiens), sequence (Q9NPH5 whole entry, looked up): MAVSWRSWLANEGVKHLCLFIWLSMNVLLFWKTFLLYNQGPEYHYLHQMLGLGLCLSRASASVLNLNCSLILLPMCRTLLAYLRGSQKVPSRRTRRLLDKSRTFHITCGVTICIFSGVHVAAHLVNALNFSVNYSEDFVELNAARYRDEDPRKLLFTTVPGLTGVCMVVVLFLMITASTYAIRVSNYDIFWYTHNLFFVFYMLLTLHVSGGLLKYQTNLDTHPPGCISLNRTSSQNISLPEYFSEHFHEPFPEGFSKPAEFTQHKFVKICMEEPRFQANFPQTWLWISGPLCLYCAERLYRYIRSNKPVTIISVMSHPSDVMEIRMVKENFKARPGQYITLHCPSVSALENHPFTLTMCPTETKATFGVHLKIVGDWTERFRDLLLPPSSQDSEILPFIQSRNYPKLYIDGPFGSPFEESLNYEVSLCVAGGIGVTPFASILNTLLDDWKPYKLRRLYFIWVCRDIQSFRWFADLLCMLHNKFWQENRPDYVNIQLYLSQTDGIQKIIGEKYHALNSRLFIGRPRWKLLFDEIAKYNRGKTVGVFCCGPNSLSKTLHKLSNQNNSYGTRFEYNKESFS
# [10] = biological target: NADPH oxidase 5 (Homo sapiens) (UniProt Q96PH1); assay: compounds shifting NOX5 Amplex Red fluorescence – cell-based, HEK293-NOX5, NOX inhibitor project, primary screen (AID 1161); details: HEK293-NOX5, ionomycin, 45 min, higher = more signal
# NADPH oxidase 5 (Homo sapiens), sequence (Q96PH1 whole entry, looked up): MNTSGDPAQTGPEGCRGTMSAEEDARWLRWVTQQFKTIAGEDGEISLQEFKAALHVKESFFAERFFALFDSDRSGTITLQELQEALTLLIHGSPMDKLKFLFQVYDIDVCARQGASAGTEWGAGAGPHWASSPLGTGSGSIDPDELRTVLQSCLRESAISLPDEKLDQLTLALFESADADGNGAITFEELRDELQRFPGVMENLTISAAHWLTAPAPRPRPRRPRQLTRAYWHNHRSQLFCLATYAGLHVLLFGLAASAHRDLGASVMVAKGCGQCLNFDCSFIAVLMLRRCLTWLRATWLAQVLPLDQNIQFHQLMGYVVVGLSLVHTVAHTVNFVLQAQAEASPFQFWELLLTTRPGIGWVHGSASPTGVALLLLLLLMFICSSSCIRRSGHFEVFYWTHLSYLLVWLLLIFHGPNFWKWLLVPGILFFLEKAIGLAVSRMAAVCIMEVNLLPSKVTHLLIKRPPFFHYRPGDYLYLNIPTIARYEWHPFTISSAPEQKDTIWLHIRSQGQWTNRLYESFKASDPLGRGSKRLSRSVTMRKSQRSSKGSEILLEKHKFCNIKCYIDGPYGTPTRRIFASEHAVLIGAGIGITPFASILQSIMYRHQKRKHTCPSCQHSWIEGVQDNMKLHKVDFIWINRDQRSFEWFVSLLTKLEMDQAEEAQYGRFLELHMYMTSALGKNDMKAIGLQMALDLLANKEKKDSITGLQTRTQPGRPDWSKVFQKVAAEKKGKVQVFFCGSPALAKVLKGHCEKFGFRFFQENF
Structure (SMILES),z-score [1],composite z-score [2],z-score [3],z-score [4],z-score [5],z-score [6],z-score [7],z-score [8],z-score [9],z-score [10]
O=C1c2ccccc2[C@](Cc2ccccc2I)(C(=O)NCCN2CCOCC2)[C@H](c2ccc(CO)cc2)N1Cc1ccccc1C(F)(F)F,-2.6 (inactive),0.284,7.91 (inactive),1.13 (inactive),1.59 (inactive),0.65 (inactive),0.401,-1.06 (inactive),0.814 (inactive),1.15
CN1C(=O)C2C=CC(C(O)c3cccs3)N(N(c3ccccc3)c3ccccc3)C2C1=O (stereo not given),-0.822 (inactive),0.25,0.929 (inactive),1 (inactive),0.157 (inactive),0.556 (inactive),-0.967,-0.915 (inactive),-1.84 (inactive),-1.25
CCOC(=O)C[C@H]1[C@H](OC(=O)c2ccc(-c3ccccc3)cc2)[C@@H](NC(=O)C2CCCCC2)c2cc(OCCCO)ccc2N1C(=O)Cc1ccc(OC)cc1,-0.815 (inactive),0.0315,2.23 (inactive),0.166 (inactive),-0.816 (inactive),0.0141 (inactive),0.571,-0.289 (inactive),1.21 (inactive),0.732
CC(C)N1C(=O)[C@@]2(Cc3ccccc31)c1ccccc1C(=O)N(Cc1ccccc1C(F)(F)F)[C@H]2c1ccc(CO)cc1,-0.49 (inactive),-0.853,0.382 (inactive),0.596 (inactive),0.238 (inactive),0.501 (inactive),-0.0346,0.449 (inactive),-1.18 (inactive),0.56
COCCCNC(=O)[C@@]1(Cc2ccccc2I)c2ccccc2C(=O)N(C2CCCCC2)[C@H]1c1ccc(CO)cc1,0.0773 (inactive),0.293,8.09 (active),0.695 (inactive),2.44 (inactive),0.623 (inactive),0.453,0.392 (inactive),-1.2 (inactive),-3.06
CCCCC(=C=CC[C@@H](O)c1ccccc1OCCO)C[C@@H](O)c1ccccn1,0.142 (inactive),-0.0192,11.3 (active),1.51 (inactive),1.02 (inactive),0.894 (inactive),-0.261,1.32 (inactive),-0.281 (inactive),-1.41
OCCCc1cc[n+](Cc2cc3c(cc2Br)OCO3)cc1,0.855 (inactive),0.0191,-0.103 (inactive),0.0608 (inactive),-0.895 (inactive),-0.237 (inactive),-0.132,-0.0452 (inactive),0.27 (inactive),-0.112
O=C1N(Cc2ccccc2)Cc2ccccc2C[C@@]12COC(c1ccc(OCCCO)cc1)=N2,-0.595 (inactive),0.179,20.3 (active),4.93 (inactive),3.72 (inactive),1.48 (inactive),-0.087,-5.75 (inactive),-0.977 (inactive),-1.8
CCCCN1CC=CC23O[C@@H]4/C=C\CCC(C)OC(=O)C4[C@H]2C(=O)N(CCO)[C@@H]3C1=O (stereo not given in full),1.36 (inactive),-0.386,2.6 (inactive),0.254 (inactive),0.336 (inactive),0.479 (inactive),0.7,1.01 (inactive),0.416 (inactive),2.29
O=C1O[C@H](c2ccccc2)[C@H](c2ccccc2)N2[C@H]1[C@@H](C(=O)N1CCN(c3ncccn3)CC1)[C@]1(C(=O)Nc3ccc(C#CC4(O)CCCCCC4)cc31)[C@H]2c1ccc(O)cc1,2.51 (inactive),0.0903,0.36 (inactive),0.88 (inactive),1.09 (inactive),0.566 (inactive),1.37,1.24 (inactive),0.663 (inactive),1.22
CCOC(=O)C[C@H]1[C@H](OC(=O)c2cc3ccccc3oc2=O)[C@@H](NC(=O)c2ccc(-c3ccccc3)cc2)c2cc(OCCCO)ccc2N1C(=O)Cc1ccc(OC)cc1,-0.601 (inactive),-0.0162,20.3 (active),5.12 (inactive),0.557 (inactive),1.04 (inactive),-0.192,1.38 (inactive),1.08 (inactive),1.23
CC(C)N1CC=CC23O[C@@H]4/C=C\CCCOC(=O)C4[C@H]2C(=O)N(C(C)CO)[C@@H]3C1=O (stereo not given in full),2.12 (inactive),-0.195,1.2 (inactive),0.0831 (inactive),1.07 (inactive),0.429 (inactive),0.979,0.667 (inactive),0.142 (inactive),0.883
O=C1OCCC/C=C\[C@H]2OC34C=CCN(Cc5ccccc5)C(=O)[C@H]3N(CCO)C(=O)[C@@H]4C12 (stereo not given in full),2.28 (inactive),-0.0536,1.65 (inactive),0.803 (inactive),1.82 (inactive),0.671 (inactive),0.0012,1.7 (inactive),0.571 (inactive),1.68
COC(=O)[C@@]1(Cc2ccc(OC)cc2)[C@@H]2[C@@H](CC(=O)[C@H]2CC(=O)C(=O)N(C)C)CN1C(=O)c1ccccc1,-0.715 (inactive),2.12,2.94 (inactive),1.08 (inactive),0.63 (inactive),1.45 (inactive),0.58,0.337 (inactive),0.898 (inactive),0.427
COCCOC(=O)N1C(=O)[C@@]2(c3cc(C#CCC(C(=O)OC)C(=O)OC)ccc31)[C@H](C(=O)N1CCc3cc(OC)c(OC)cc3C1)[C@H]1C(=O)O[C@H](c3ccccc3)[C@H](c3ccccc3)N1[C@@H]2c1ccccc1OCCO,1.25 (inactive),-0.314,2.96 (inactive),1.42 (inactive),0.358 (inactive),0.265 (inactive),-0.0797,1.48 (inactive),1.57 (inactive),0.966
C=C(CCCC)C(=O)CC[C@H](OC(=O)c1ccccc1-c1ccccc1C(=O)O)c1cccc(OCCO)c1,-0.497 (inactive),-0.147,8.46 (active),1.77 (inactive),1.97 (inactive),0.478 (inactive),-0.363,0.976 (inactive),-0.462 (inactive),-1.74
O=C1O[C@@H](c2ccccc2)[C@@H](c2ccccc2)N2[C@@H](c3ccccc3OCCO)[C@]3(C(=O)Nc4ccc(C#CC5(O)CCCCCC5)cc43)[C@@H](C(=O)N3CCCCCCC3)[C@H]12,0.177 (inactive),3.07,1.14 (inactive),-0.256 (inactive),0.786 (inactive),-1.64 (inactive),1.76,-0.21 (inactive),-0.596 (inactive),0.147
Cc1ccc(S[C@]2(C(=O)NC(C)C)CC(=O)N(Cc3ccccc3)[C@@H]2c2ccc(CO)cc2I)cc1,0.214 (inactive),0.164,5.59 (inactive),0.654 (inactive),0.59 (inactive),0.231 (inactive),-0.35,0.671 (inactive),-0.818 (inactive),1.76
CO[C@H]1O[C@H](CO)[C@@H](OC(=O)Nc2ccccc2)[C@@H]2OC(=O)[C@@H](Cc3ccccc3)C/C=C/C[C@H](Cc3ccccc3)C(=O)O[C@@H]12,0.364 (inactive),-0.093,0.131 (inactive),0.162 (inactive),0.288 (inactive),0.0794 (inactive),-0.0813,-2.79 (inactive),-0.266 (inactive),-1.3
COCCOC(=O)N1C(=O)[C@@]2(c3cc(C#CCNC(N)=O)ccc31)[C@H](C(=O)N1CCN(c3ncccn3)CC1)[C@H]1C(=O)O[C@H](c3ccccc3)[C@H](c3ccccc3)N1[C@@H]2c1ccc(O)cc1,0.03 (inactive),-0.514,1.35 (inactive),-0.136 (inactive),0.889 (inactive),0.539 (inactive),-0.285,0.806 (inactive),0.432 (inactive),0.31
C=C(C)C1CN([C@H](CO)c2ccccc2)C(=O)/C1=C\c1ccccc1 (stereo not given in full),1.01 (inactive),-0.147,-0.0012 (inactive),-0.916 (inactive),-0.683 (inactive),-1.8 (inactive),1.59,-0.00303 (inactive),0.0494 (inactive),-1.27
CC1CC/C=C\[C@H]2OC34C=CCN(C(C)C)C(=O)[C@H]3N(C(C)CO)C(=O)[C@@H]4C2C(=O)O1 (stereo not given in full),1.9 (inactive),0.0043,1.07 (inactive),0.217 (inactive),1.06 (inactive),0.184 (inactive),1.65,0.273 (inactive),-0.381 (inactive),1.45
CN1C(=O)C2C=CC(C(O)c3ccc([N+](=O)[O-])cc3)N(Nc3ccccc3)C2C1=O (stereo not given),-1.93 (inactive),0.658,1.98 (inactive),1.36 (inactive),2.88 (inactive),1.44 (inactive),-1.06,-1.45 (inactive),-5.03 (inactive),-3.26
CC(C)N1C(=O)[C@@]2(Cc3ccccc31)c1ccccc1C(=O)N(Cc1ccccc1)[C@H]2c1ccc(CO)cc1,0.882 (inactive),-0.211,0.117 (inactive),0.945 (inactive),0.146 (inactive),0.328 (inactive),-0.274,-1.11 (inactive),-0.462 (inactive),-0.601
CC(C)C[C@@H]1NC(=O)[C@@H]2C[C@H](C(=O)NCCCCCCNC(=O)CS)[C@H](c3ccc(O)cc3)N2C1=O,0.81 (inactive),0.197,4.25 (inactive),-0.506 (inactive),0.75 (inactive),-1.54 (inactive),0.0377,0.569 (inactive),0.943 (inactive),-0.706
